For 19 molecules, outcome and AC50 results are on record in PubChem BioAssay (EPA / NIEHS).

Activity calls are given as the source filed them. Rule for the calls: active = hit-call score of the fitted dose curve at least 0.9, where 1 is the maximum; inactive = score below 0.9.

This assay can be described thus: CCTE_Shafer_MEA_acute_network_burst_percentage: CCTE's Neural Acute Assay for Percentage of Network Bursts, Shafer Lab (AID 2284022).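 Note: curves fitted for loss so actives lower network burst percentage.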 Here is the method:
CCTE_Shafer_MEA_acute assay is conducted using Axion Biosystems 48 well microelectrode array (MEA) plates and Maestro recording system. Each well of the MEA plate contains a grid of 16 microelectrodes embedded in the culture surface. Electrically active cells, such as neurons, can be cultured over the electrodes, and electrical activity in these cells can be recorded extracellularly. The spontaneous firing of neurons is captured from each electrode on a microsecond timescale providing both temporally and spatially precise data. […] The CCTE_Shafer_MEA_acute assay uses primary cultures of rat cortical neurons. As these cultures mature over time, neural networks develop functional activity and form cohesive networks in which electrical activity can be highly coordinated. Baseline 40-minute recordings are made on days post-plating 13 or 15, followed by a secondary 40-minute recording after chemical exposure.CCTE_Shafer_MEA_acute_network_burst_percentage is a component of the CCTE_Shafer_MEA_acute assay. It measures the percent of spikes (action potential firings) in network bursts (temporally-clustered groups of spikes across multiple electrodes) as the number of spikes occuring in network bursts divided by the total number of spikes during a recording in a microelectrode array (MEA) using Axion Biosystems Maestro 768 channel amplifier with the AxIS adaptive spike detector. The recordings before and after chemical treatment are used to calculate a percent change in the network burst percentage in each well.Data from the assay component CCTE_Shafer_MEA_acute_network_burst_percentage was analyzed into 1 assay endpoint. This assay endpoint, CCTE_Shafer_MEA_acute_network_burst_percentage, was analyzed in the negative analysis fitting direction relative to DMSO as the negative control and baseline of activity. Using a type of functional reporter, gain or loss-of-signal activity can be used to understand electrical activity.
Spontaneous activity in the cortical cultures was recorded using an Axion Biosystems Maestro 768 channel amplifier and Axion Integrated Studios (AxIS) v1.8 (or later) software. The amplifier recorded from all channels simultaneously (gain = 1200 x; sampling rate = 12.5 kHz/channel): raw signals were filtered with a Butterworth band-pass filter (300-5000 Hz), which filters out slower local field potentials leaving only fast potentials, i.e., "spikes", arising from extracellular currents associated with action potentials (Pine 2006; Wheeler and Nam 2011). On-line spike detection of filtered signals was conducted with the AxIS adaptive spike detector, using a threshold of 8x the root mean squared (rms) noise on each channel. Any electrodes with rms noise levels greater than 5 uV were grounded (e.g., no data were recorded). Once grounded, an electrode was grounded for the duration of the experiment. All recordings were conducted at 37 C. Wells were deemed usable if on the day of the exposure >/= 10 electrodes were active (defined as >/= 5 spikes/min). On DIV 13 or 15, a minimum of three wells from one cortical culture preparation were treated with each compound (0.03-40 uM). Prior to recording baseline activity, each mwMEA plate was placed in the Maestro at 37 C and allowed to sit for 20 min while firing rates stabilized. Baseline activity (40 min) was recorded before the addition of each compound. An additional 40 min of spontaneous activity was recorded in the presence of each compound. Changes in network parameters relative to baseline were assessed following compound treatment.
On to `C#CCOC(=O)[C@@H](C)Oc1ccc(Oc2ncc(Cl)cc2F)cc1`, for which the result was inactive. In the case of `COC(=O)c1ccccc1C(=O)O`, the result was inactive. On the same count and under the same terms, the result for `CCCN(CCC)c1c([N+](=O)[O-])cc(C(F)(F)F)c(N)c1[N+](=O)[O-]` reads “inactive”.

Take `O=C(c1ccccc1)C1CCCCC1`: the molecule was called inactive. `Oc1ccc(C(c2ccc(O)cc2)C(Cl)(Cl)Cl)cc1`: the concentration at half-maximal activity (AC50) – broadly, the concentration giving half of the maximal activity seen – is 4.15 µM (active). As for `OB(O)O`, the result was inactive. Consider `O=C(Nc1ccc([N+](=O)[O-])cc1Cl)c1cc(Cl)ccc1O`, for which the AC50 was 0.252 µM (active). As to `CC(C)(c1ccc(O)cc1)c1ccc(O)cc1`, the result was inactive. As for `CSC(=O)c1cccc2nnsc12`, the call was inactive. Regarding `Cc1nn(C)c(Oc2ccccc2)c1C=NOCc1ccc(C(=O)OC(C)(C)C)cc1`, the AC50 was 1.5 µM (active). In the case of `O=C(c1ccc(O)cc1O)c1ccc(O)cc1O`, the molecule was classed as inactive.

On to `N#CSCSc1nc2ccccc2s1`, for which the AC50 is 37.2 µM (active).

`CC1(C)C(C=C(Cl)Cl)C1C(=O)OCc1cccc(Oc2ccccc2)c1` (centres undefined): the AC50 was 20 µM (active). Turning to `CCCCC(CC)CN1C(=O)C2C3C=CC(C3)C2C1=O` (centres undefined), the outcome was inactive.

For the molecule `CCNc1nc(N)nc(Cl)n1`, the outcome was inactive. `C=CCOC(Cn1ccnc1)c1ccc(Cl)cc1Cl` (centres undefined): the molecule was classed as inactive. Still for that read-out and setting: the result for `CC(C)CCCCCCc1ccc(O)cc1` reads “inactive”; that for `CC(C)(C)[C@@H](O)[C@@H](Cc1ccc(Cl)cc1)n1cncn1`, “inactive”; that for `O=C(O)c1ccccc1`, “inactive”.
